Consider 104 compounds from ChEMBL document CHEMBL4513216, “Probing the Open Global Health Chemical Diversity Library for Multistage-Active Starting Points for Next-Generation Antimalarials” (ACS Infect Dis, 2020).

The whole screen tested about 69,000 compounds, of which about 8,600 (12%) showed an effect of 50% or more. What follows is part of a selection rich in strong results, with near analogues and random picks from the rest.

In the experiment the test system is Plasmodium berghei. The experiment is described as follows: Screen against P. berghei liver stage (PbLuc), transformed with Luciferase, at 10uM. The experiment is classed as functional, HepG2. Particulars: tested at 10 uM.
With `O=C(Cc1ccsc1)N1C[C@@H]2CN(Cc3ccoc3)CCO[C@@H]2C1`, the INHIBITION stood at 16.5%.

As to `CCC(C)C(=O)N(Cc1ccccn1)C1CC1` (centres undefined), the INHIBITION was determined as 36.9%. `O=C([C@H]1C[C@H]2OCC[C@H]2N(CC2CC2)C1)N1CCCCO1`: the INHIBITION is recorded as 29.9%. For the compound `Cc1ccc(N2CCCC(NCc3cscn3)C2)nn1` (centres undefined), the INHIBITION was 26.8%.

In the case of `Cc1cnn(CC(=O)NCC2CCN(c3cc(Cl)ccc3C)C2)c1` (centres undefined), the INHIBITION is reported as -47.28%.

As to `CCN1C(=O)[C@H]2CN(CC(C)C)C[C@H]2C12CCN(C(=O)NC(C)C)CC2`, the INHIBITION is reported as -16.9%.

Regarding `CN(C)C(=O)Cc1nc(CN2CCCC2Cn2cccn2)cs1` (centres undefined), the INHIBITION is recorded as 47.9%. For the compound `c1ccc(OCCN2CCC(n3cncn3)CC2)cc1`, the INHIBITION worked out at 37.4%. As for `COc1ccnc(N2C[C@@H](NS(=O)(=O)N(C)C)[C@H](C(C)C)C2)n1`, the INHIBITION was -15.6%.

For the compound `CC(C)c1nc2n(n1)CC(NCc1nnc(C3CC3)o1)CC2` (centres undefined), the INHIBITION worked out at -2.53%.

As for `CC(=O)N1CCCC1c1nnn2cc(NCc3cccnc3)ccc12` (centres undefined), the INHIBITION was -15.3%. Regarding `O=C(NCCCn1ccnc1)C1CCC(=O)N1Cc1cccs1` (centres undefined), the INHIBITION was 13.9%.

Consider `CS(=O)(=O)N1CCCC12CCCN(S(=O)(=O)c1ccc(F)c(F)c1)C2` (centres undefined), for which the INHIBITION was determined as -0.371%.

In the case of `O=C1[C@H]2CN(c3ncccn3)C[C@H]2CN1CCN1CCCC1`, the INHIBITION is given as 19.5%. With `CSCc1noc(CNC(=O)C2CCN(C(C)C)CC2)n1`, the INHIBITION worked out at 8.51%. Under `Cc1nc(C)n(CC2CN(CCOc3ccccc3C#N)CCO2)n1` (centres undefined) stands -15.5%; under `COc1ccc(-n2ncc(C(C)NCc3cnc(SC)nc3)c2C)cc1` (centres undefined), 7.6%. Turning to `CCN(CC)C(=O)C1CCN(C(=O)Nc2cccnc2OC)CC1`, the INHIBITION is given as 22.6%.

For `COc1cccc(CNC(C)c2ccc(-n3ccnc3)cc2)c1OC` (centres undefined), the INHIBITION turned out to be 35%. For `CCc1noc(CN2CCN(c3nccs3)CC2)n1`, the INHIBITION is reported as 19.5%.

As to `CC(C)Oc1ncnc2c1CCN(C(=O)c1cccn1C)CC2`, the INHIBITION is recorded as 7.39%.

In the case of `CC(C)CN(Cc1ccc(O)c(C(=O)O)c1)Cc1ccccn1`, the INHIBITION is reported as 43.9%.

On to `Cn1nc2c(cc1=O)CN(Cc1nc(-c3ccco3)no1)CC2`, for which the INHIBITION is recorded as -7.31%. Regarding `Cc1ccc(NCc2ccc(C#N)cc2)c(CN(C)C)c1`, the INHIBITION worked out at 86.7%. Take `COc1ccc2c(c1)C1(CCN(Cc3ccccn3)CC1)N(C)CC2`: the INHIBITION was determined as -73.3%. On to `CCCN1CCCn2nc(CNS(=O)(=O)c3cnn(CC)c3)cc2C1`, for which the INHIBITION is 29.1%. For the compound `CCN1CC(COC(=O)c2ccc(N(C)C)cc2F)CC1=O` (centres undefined), the INHIBITION is listed as -56.7%. `CCc1nc2c(c(N3CCOCC3)n1)CCN(C(=O)c1ccon1)CC2`: the INHIBITION is 52.2%. As for `CCOC(=O)N1CC2(CCNCC2)c2cc(Cl)ccc21`, the INHIBITION came out at 21.1%. For `Cc1cc(CNC2(c3ccc(Cl)cc3)CC2)no1`, the INHIBITION came out at 16.8%. The value for `Cc1ccc(OCC(O)CNC(=O)C2(c3ccc(F)cc3)CC2)cc1` (centres undefined) was -26.1%; that for `CCS(=O)(=O)NC[C@]12COC[C@H]1CN(Cc1ccncc1)C2` was 53.9%; that for `Cc1ncsc1C(=O)NCc1ccc(-c2n[nH]cc2C(=O)N(C)C)cc1` was -3.05%. Under `Cc1cc(NCCC(=O)NC(C)C)nc(-c2ccncc2)n1` stands -2.43%; under `O=C(Cc1ccsc1)N1CCN(CC2CC2)c2ncccc2C1`, 29.4%; under `Cc1csc(C2(NC(=O)CCc3ccncc3)CCCC2)n1`, 20%. Under `CO[C@H]1CO[C@@]2(CCCN(C(=O)N3CCCC3)C2)C1` stands 45.7%; under `Cc1ccccc1CC1(CO)CCCN(c2ncncc2C(C)C)C1` (centres undefined), 68.4%. Consider `O=C(c1cc(=O)c(OCc2ccccc2)co1)N1CCSCC1`, for which the INHIBITION is 21.5%.

On to `O=C1CCCCN1CCCC(=O)N1CCC2(CC1)[C@H](O)C[C@@H]2O`, for which the INHIBITION turned out to be 26.8%. In the case of `Cn1nc(-c2ccc(F)cc2)cc1C(=O)NCCn1ccnc1`, the INHIBITION was determined as -0.232%.

Regarding `COc1ccc(CN(C)Cc2c(C)noc2C)c(Cl)c1OC`, the INHIBITION was 14.3%.

As to `CCCn1c(C)c(CC(=O)N(C)CCO)c2c1CC(C)(C)CC2=O`, the INHIBITION is listed as 48.1%. The value for `Cc1cccc(Nc2noc3c2CN(C(=O)c2ccn(C)n2)CC3)c1C` was -14.225%; that for `N#Cc1ccccc1CN1CCC(c2nccn2CC(N)=O)CC1` was -15.3%; that for `c1ccc(NCc2ccsc2)c(Cn2cncn2)c1` was 3.41%. Regarding `CN1CCN(C(=O)c2cc(C#N)cn2C)c2ccccc2C1`, the INHIBITION amounted to -59.5%. In the case of `CC(=O)N1CCc2ccccc2C1CC(=O)NCc1nnc(C)o1` (centres undefined), the INHIBITION was 61.2%. `Cc1nn(C)c2cnn(CC(=O)NCc3ccccc3F)c12`: the INHIBITION is 41.6%. `O=C(NCc1csc(Br)c1)N1CCC(O)CC1`: the INHIBITION was -0.822%.

As for `CN1CCS(=O)(=O)[C@@H]2CCN(C(=O)CC(C)(C)C)CC[C@@H]21`, the INHIBITION was found to be 35.8%. On to `O=C1N(Cc2cccnc2)CCC12CCCN(c1ncc(F)cn1)C2` (centres undefined), for which the INHIBITION turned out to be -42%.

Turning to `Cc1cc(C)n(CC2CCCN2C(=O)c2cncnc2C)n1` (centres undefined), the INHIBITION is reported as -2.1%.

Regarding `O=C([C@H]1C[C@H]2OCC[C@H]2N(CC2CCOCC2)C1)N1CCCC1`, the INHIBITION amounted to 76.3%. As for `Cc1nnsc1CN1C[C@@H]2CC[C@H]1CN(Cc1ccccc1)C2`, the INHIBITION was 46.4%. As for `Cc1cc(C2CCCN2Cc2ccn(C)c(=O)c2)on1` (centres undefined), the INHIBITION is given as 20.1%. Consider `CCN(C)C1COC2(CCN(C(=O)c3ccc(Cl)cc3)CC2)C1` (centres undefined), for which the INHIBITION was 70.3%. Consider `CNC(=O)c1cccc(Nc2cnn(C)c2)c1`, for which the INHIBITION is reported as 23.6%.

Turning to `Cc1nnsc1CN1CC[C@@](O)(C2CCC2)[C@H](C)C1`, the INHIBITION is recorded as 66.7%. The value for `CS(=O)(=O)CC1(CNc2cc(C#N)c3cc(Cl)ccc3n2)CC1` was 6.23%; that for `Cc1cccc(CN2CCS(=O)(=O)[C@@H]3CCN(C(=O)C4CC4)CC[C@@H]32)n1` was 34.9%. `Cc1nc(CN2C(=O)CC[C@@H]3[C@H]2CCN3C2CCOCC2)cs1`: the INHIBITION came out at 50%. Under `O=c1oc(-c2cccs2)nn1CC(O)c1ccc2c(c1)CCC2` (centres undefined) stands 59.4%; under `CC(C)N(CC(N)=O)Cc1csc(-c2ncccn2)n1`, -16.8%. As for `CN(Cc1ccoc1)C(=O)Cn1ncc(N(C)C)cc1=O`, the INHIBITION came to 50.5%. For the compound `NC(CNS(=O)(=O)Cc1cccc2cccnc12)c1ccccc1` (centres undefined), the INHIBITION was found to be 29%. Consider `CC(C)(C)C(=O)NCCn1ccc(-c2ccccn2)n1`, for which the INHIBITION is -43.7%.

Consider `O=C(c1cccnc1N1CCCC1)N1CCOC(c2ccccc2)C1` (centres undefined), for which the INHIBITION was -30.2%.

Regarding `c1cnnc(N2CCCC2CNCCc2cccs2)c1` (centres undefined), the INHIBITION worked out at 91%. In the case of `CO[C@@H]1CO[C@@]2(CCCN(C(=O)C3CC=CC3)C2)C1`, the INHIBITION is reported as 53%. As to `c1cnc(NCc2nnn3c2CN(CC2CC2)CCC3)nc1`, the INHIBITION is listed as 10.6%. `Cn1ccnc1CN1CCC2(CC1)CCN(Cc1ccoc1)C2`: the INHIBITION amounted to -37.4%. Turning to `Cc1nc(NC(=O)OC(C)(C)C)sc1C(=O)O`, the INHIBITION is reported as 46.6%. Consider `CC(C)(CO)NCc1ccc(OCc2ccc3c(c2)OCCO3)cc1`, for which the INHIBITION came to 13.5%. On to `COc1ccc(C(CNC(=O)Nc2cc(C)nn2C)N(C)C)cc1` (centres undefined), for which the INHIBITION is given as 9.383%. For the compound `c1ccc(-c2nnc3n2CCN(Cc2ccc4c(c2)OCCO4)C3)cc1`, the INHIBITION was found to be 33.7%. Consider `N#Cc1cccc(CNCCC(=O)N2CCc3sccc3C2)c1`, for which the INHIBITION was determined as 68.3%. For `Cc1nn(C)c(C)c1C1CCCN1Cc1nc2ccccc2c(=O)[nH]1` (centres undefined), the INHIBITION was -33.7%.

For the compound `CCN(CC)Cc1cn2c(n1)CN(C(=O)Cc1ccsc1)CC2`, the INHIBITION is given as 73.6%. With `CCn1cnnc1CCNCc1c[nH]nc1-c1ccc(F)cc1`, the INHIBITION came to -5.94%. The value for `Cc1cc(C)c2nc(CN3CCCC(c4cc[nH]n4)C3)cc(O)c2c1` (centres undefined) was 78.5%.

As for `Cc1ccc(CN2Cc3ccccc3OC3(CCC(CO)CC3)C2)s1` (centres undefined), the INHIBITION is given as 67.9%. As to `CC(C)C[C@H](NC(=O)Cc1csc(-c2cccc(Cl)c2)n1)C(=O)O`, the INHIBITION came to 40.8%.

On to `CCC1CN(C(=O)c2ccc(O)cn2)CCC(=O)N1Cc1ccccc1` (centres undefined), for which the INHIBITION worked out at 66.8%. With `O=C1CN(CC2CC2)Cc2nc(NCCc3ccccn3)sc21`, the INHIBITION was 23.4%.

For the compound `Cc1nnc2ccc(OCCNS(=O)(=O)c3cccs3)nn12`, the INHIBITION was determined as 3.13%. Consider `Cc1nc(O)cc([C@@H]2CN(C(=O)C3CC3)C[C@H]2c2ccccc2F)n1`, for which the INHIBITION is reported as 60.55%. As to `N#Cc1ccc(CN2C(=O)c3ccccc3CS2(=O)=O)c(F)c1`, the INHIBITION was 15.2%. Under `CS(=O)(=O)N1CCCC12CCN(Cc1nccs1)C2` (centres undefined) stands -0.804%; under `O=c1cc(CNCc2ccc3c(c2)OCO3)nc2ccccn12`, 14.3%.

Consider `CC(C)SCCn1ccc2[nH]c(=O)c(C#N)cc2c1=O`, for which the INHIBITION was 23.5%. For the compound `CC(c1ccc(Br)cc1)N1CCCN(C(N)=O)CC1` (centres undefined), the INHIBITION turned out to be 12.3%.

Turning to `CCCN(Cc1nc2ccccc2[nH]1)Cc1ccccc1OC`, the INHIBITION stood at 82.3%.

Turning to `Cc1c(C(C)NC2CCCC2)cnn1-c1ccc(F)cc1F` (centres undefined), the INHIBITION was 31.9%. For `CCN(CC)[C@H]1C[C@@H](Cc2cc(CO)on2)C1(C)C`, the INHIBITION is 17.4%. Take `Cc1noc(C)c1C(C)C(=O)N1CCCN(Cc2cscn2)CC1` (centres undefined): the INHIBITION is 21.08%. Under `O=C(Cc1ccccc1)NCCNS(=O)(=O)C1CCCCC1` stands 18.2%; under `CCN(CC1CCCO1)C(=O)NCCNC(=O)c1ccccc1F` (centres undefined), 34.5%.

`CCC(C)(C)NC(=O)Cn1nc(C)nc1-c1ccccc1`: the INHIBITION was -31.5%. Turning to `COCCn1cncc1CN1CCCC(C)(c2ccccc2)C1` (centres undefined), the INHIBITION was determined as 30.1%. The value for `CC(NC(=O)N(C)CCOc1ccccc1F)c1nncn1C` (centres undefined) was 7.08%; that for `COC(=O)c1ccc(-c2ccc(/C=C3\C(=O)NC(=N)N3C)o2)cc1` was 34.2%.

`CN(C)c1ccc(C(=O)NCCCNc2ccc(C(F)(F)F)cn2)cc1`: the INHIBITION is reported as 38.95%.

Consider `COc1cc(-c2nc(N)n[nH]2)cc(OC)c1OC`, for which the INHIBITION is 20.4%.
